The record followed here is PubChem BioAssay (NCI).

About 83,000 compounds went through this panel and 20% of them were active in at least one assay; those are over-represented in the sample as a whole.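 Interpretation: 100, growth as untreated; towards 0, rising growth inhibition; 0, no net growth; 0 to -100, cell death. Compounds scoring below 10 were considered active.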 A number with no mark means an inactive call. Calls of active or inactive are those of the source.

In one assay the test system is HCT-15 colon. Description: NCI-60 one-dose screen, 48 h (100 = growth as untreated, 0 = no growth, -100 = all killed). The following applies: 10 µM unless noted.
As to `COc1ccccc1Cn1cc2c(c1)-c1oncc1CC2`, the growth is 15.7%.
On the same count and under the same terms, the figure for `CC1=NN(c2cccc(Cl)c2)C(=O)/C1=C\c1cn(-c2nc(N3CCOCC3)nc(N3CCOCC3)n2)c2ccccc12` is 107%.
In the case of `NC(=O)c1c(Nc2ccccc2)nn2cc(-c3nc4ccccc4s3)c(N)nc12`, the growth is 101%.
Regarding `COc1cc(/C(=C2/O[C@@H]([C@H]3COC(C)(C)O3)[C@H]3OC(C)(C)O[C@@H]23)c2ccc3c(c2)OCO3)cc(OC)c1OC`, the growth is 91.3%.
On to `O=C(N/N=C/c1coc2ccccc2c1=O)c1cc2oc(-c3ccccc3)cc2[nH]1`, for which the growth was 100%.
Take `CCCCCCCCCC[N+](C)(C)C`: the growth is 39.3%.
The same measure, in the same setting: the figure for `CCCCCCC(=O)C(C)C` is 102%; for `CCCC(=O)NNc1[nH]c(-c2ccc(OC)cc2)cc1C(=O)OCC` it is 100%.
On to `O=C1c2cc([N+](=O)[O-])ccc2-c2cc(Cl)c(NC(=O)C(F)(F)F)cc21`, for which the growth is 95.4%.
For the compound `N=C(c1ccccc1)N(Cc1ccccc1)Cc1ccccc1`, the growth is 74.8%.
With `CSCc1ncc(-c2ccc(C(F)(F)F)cc2)c(NC2CCCCCC2)n1`, the growth is 64.9% [25 µM].
Take `O=C(Nc1cccc(Cn2c(=O)[nH]c3ccc(Oc4ncccn4)cc3c2=O)c1)c1ccc(Cl)cc1`: the growth is 59%.
Turning to `CC[C@H](Nc1ncnc2nc[nH]c12)c1nc2cccc(NCc3ccc(C(=O)NO)o3)c2c(=O)n1-c1ccccc1`, the growth was 103%.
Consider `CCCCCCCCCC[N+](C)(C)N`, for which the growth was 101%.
As to `C=C(C)C(C(=O)OCC)(C(=O)OCC)C(C)C`, the growth is 102%.
As to `COC1=CC(c2ccc[nH]2)=N/C1=C\c1[nH]c(C)c(C(=O)CCCCC(=O)NC(C)(C)C)c1C`, the growth is -31.8% (active).
For the compound `COc1ccc(NC(=O)/C=C(C)/C=C/C=C(C)/C=C/C2=C(C)CCCC2(C)C)cc1`, the growth was 72.5%.
Take `CCCCCCCCc1ccc(OCCOCC[N+](C)(C)CC)cc1` (tested in a mixture with another compound): the growth was 98.4%.
Turning to `COc1cc2c(cc1OC)C(Cc1cc(OC)c(OC)cc1[N+](=O)[O-])=NCC2`, the growth was 95.8%.
As to `O=C1CCNC1`, the growth is 101%.
As for `COc1ccc(-c2nnc(SCC(=O)Nc3ccc(C(=O)/C=C/c4cc(OC)c(OC)c(OC)c4)cc3)n2-c2ccccc2)cc1OC`, the growth was 8.91% [100 µM] (active).
Regarding `O=S(=O)(O)c1ccc2c(c1)Sc1cc(S(=O)(=O)O)ccc1O2`, the growth was 113%.
Consider `Cc1ccc(S(=O)(=O)Nc2cccc(Cn3c(=O)[nH]c4ccc(Oc5ncccn5)cc4c3=O)c2)cc1`, for which the growth was 91%.
In the case of `CCCCCCCCCCC(C[N+](C)(C)C/C=C/c1ccccc1)C(O)c1ccccc1` (stereo not given), the growth was 79.1%.
`COc1ccc(/C=C2\CCCC3=C2N=C2SC=NN2C3c2ccc(OC)c(OC)c2)cc1OC` (stereo not given): the growth is 34.2%.
Take `COc1cc(CCNc2cnc3cc(N)cc(N)c3n2)cc(OC)c1`: the growth was 104%.
`O=C(CCl)c1ccc2c(c1)CCCC2`: the growth was 69.6%.
Take `Cc1ccc(C(=O)Nc2ccc(CN3CCN(C)CC3)c(C(F)(F)F)c2)cc1C#Cc1cnc(N)c2ccc(F)cc12`: the growth was -93.4% (active).
On to `Cc1ccc(C(=O)Nc2ccc(CN3CCN(C)CC3)c(C(F)(F)F)c2)cc1C#Cc1cncc2ncccc12`, for which the growth was -92.9% (active).
With `O=C(Nc1ccc(-n2cc(-c3ccncc3)c(-c3ccc(Cl)c(O)c3)n2)cc1)c1cc(C(F)(F)F)cc(C(F)(F)F)c1`, the growth is 27.8%.
Regarding `CCCCCCCCCC(C)NC(=O)CCl` (stereo not given), the growth is 89.6%.
Same read-out and setting: under `COc1ccc(C(=O)CN2C(=O)NC(c3ccccc3)(c3ccccc3)C2=O)cc1` stands 99.5%; under `CCCCCCCCC(=O)Nc1ccc(O)cc1`, 94.6%.
In the case of `COc1ccc(-c2nc(SCC(C)C)nc(Nc3ccccc3)c2C#N)cc1`, the growth was 83.4%.
As to `N#Cc1ccc(NC2c3ccccc3CC2O)cc1` (stereo not given), the growth is 101%.
On to `N#CCCCCCCCCCCC#N`, for which the growth was 99.4%.
As to `CCOC(=O)c1ccc2n1CCCc1cnc(NC(C)=O)nc1-2`, the growth is 107%.
On the same count and under the same terms, under `O=C(/C(Br)=C/c1ccccc1)c1ccccc1` stands -21.9% (active).
Still for that read-out and setting: the figure for `COc1ccc2c(N)ncc(C#Cc3cc(C(=O)Nc4ccc(CN5CCN(C)CC5)c(C(F)(F)F)c4)cnc3C)c2c1` is -76.2% (active); for `CCCCCCCCCCCC(=O)OC(C)C(=O)Nc1ccccc1` (stereo not given) it is 97%.

A further assay relates to HT29 colon. Described as above. The following applies: 10 µM unless noted.
For the compound `COc1ccccc1Cn1cc2c(c1)-c1oncc1CC2`, the growth was 9.87% (active).
Same read-out and setting: under `CC1=NN(c2cccc(Cl)c2)C(=O)/C1=C\c1cn(-c2nc(N3CCOCC3)nc(N3CCOCC3)n2)c2ccccc12` stands 95.4%.
Consider `NC(=O)c1c(Nc2ccccc2)nn2cc(-c3nc4ccccc4s3)c(N)nc12`, for which the growth is 103%.
As to `COc1cc(/C(=C2/O[C@@H]([C@H]3COC(C)(C)O3)[C@H]3OC(C)(C)O[C@@H]23)c2ccc3c(c2)OCO3)cc(OC)c1OC`, the growth was 68.4%.
For the compound `O=C(N/N=C/c1coc2ccccc2c1=O)c1cc2oc(-c3ccccc3)cc2[nH]1`, the growth is 107%.
As for `CCCCCCCCCC[N+](C)(C)C`, the growth was 8.24% (active).
Regarding `CCCCCCC(=O)C(C)C`, the growth is 109%.
Turning to `CCCC(=O)NNc1[nH]c(-c2ccc(OC)cc2)cc1C(=O)OCC`, the growth is 110%.
As to `O=C1c2cc([N+](=O)[O-])ccc2-c2cc(Cl)c(NC(=O)C(F)(F)F)cc21`, the growth was 108%.
Still for that read-out and setting: under `N=C(c1ccccc1)N(Cc1ccccc1)Cc1ccccc1` stands 53.4%.
Turning to `CSCc1ncc(-c2ccc(C(F)(F)F)cc2)c(NC2CCCCCC2)n1`, the growth was 64.9% [25 µM].
As for `O=C(Nc1cccc(Cn2c(=O)[nH]c3ccc(Oc4ncccn4)cc3c2=O)c1)c1ccc(Cl)cc1`, the growth is 40.3%.
Consider `CC[C@H](Nc1ncnc2nc[nH]c12)c1nc2cccc(NCc3ccc(C(=O)NO)o3)c2c(=O)n1-c1ccccc1`, for which the growth is 91.3%.
For `CCCCCCCCCC[N+](C)(C)N`, the growth was 85.4%.
On to `C=C(C)C(C(=O)OCC)(C(=O)OCC)C(C)C`, for which the growth is 116%.
For `COC1=CC(c2ccc[nH]2)=N/C1=C\c1[nH]c(C)c(C(=O)CCCCC(=O)NC(C)(C)C)c1C`, the growth is 3.41% (active).
Consider `COc1ccc(NC(=O)/C=C(C)/C=C/C=C(C)/C=C/C2=C(C)CCCC2(C)C)cc1`, for which the growth was 72.4%.
As for `CCCCCCCCc1ccc(OCCOCC[N+](C)(C)CC)cc1` (tested in a mixture with another compound), the growth was 25.5%.
On to `COc1cc2c(cc1OC)C(Cc1cc(OC)c(OC)cc1[N+](=O)[O-])=NCC2`, for which the growth is 50.9%.
Still for that read-out and setting: under `O=C1CCNC1` stands 106%.
As to `COc1ccc(-c2nnc(SCC(=O)Nc3ccc(C(=O)/C=C/c4cc(OC)c(OC)c(OC)c4)cc3)n2-c2ccccc2)cc1OC`, the growth is 3.6% [100 µM] (active).
As to `O=S(=O)(O)c1ccc2c(c1)Sc1cc(S(=O)(=O)O)ccc1O2`, the growth was 106%.
Turning to `Cc1ccc(S(=O)(=O)Nc2cccc(Cn3c(=O)[nH]c4ccc(Oc5ncccn5)cc4c3=O)c2)cc1`, the growth was 65.1%.
Same read-out and setting: the figure for `CCCCCCCCCCC(C[N+](C)(C)C/C=C/c1ccccc1)C(O)c1ccccc1` (stereo not given) is -79.8% (active); for `COc1ccc(/C=C2\CCCC3=C2N=C2SC=NN2C3c2ccc(OC)c(OC)c2)cc1OC` (stereo not given) it is 14.4%; for `COc1cc(CCNc2cnc3cc(N)cc(N)c3n2)cc(OC)c1` it is 100%.
Take `O=C(CCl)c1ccc2c(c1)CCCC2`: the growth was 103%.
With `Cc1ccc(C(=O)Nc2ccc(CN3CCN(C)CC3)c(C(F)(F)F)c2)cc1C#Cc1cnc(N)c2ccc(F)cc12`, the growth was -85% (active).
With `Cc1ccc(C(=O)Nc2ccc(CN3CCN(C)CC3)c(C(F)(F)F)c2)cc1C#Cc1cncc2ncccc12`, the growth is -89.3% (active).
Regarding `O=C(Nc1ccc(-n2cc(-c3ccncc3)c(-c3ccc(Cl)c(O)c3)n2)cc1)c1cc(C(F)(F)F)cc(C(F)(F)F)c1`, the growth was 11.1%.
The same measure, in the same setting: the figure for `CCCCCCCCCC(C)NC(=O)CCl` (stereo not given) is 114%; for `COc1ccc(C(=O)CN2C(=O)NC(c3ccccc3)(c3ccccc3)C2=O)cc1` it is 100%.
With `CCCCCCCCC(=O)Nc1ccc(O)cc1`, the growth is 94.2%.
`COc1ccc(-c2nc(SCC(C)C)nc(Nc3ccccc3)c2C#N)cc1`: the growth is 78.9%.
Turning to `N#Cc1ccc(NC2c3ccccc3CC2O)cc1` (stereo not given), the growth is 110%.
In the case of `N#CCCCCCCCCCCC#N`, the growth was 95.7%.
As to `CCOC(=O)c1ccc2n1CCCc1cnc(NC(C)=O)nc1-2`, the growth is 106%.
On to `O=C(/C(Br)=C/c1ccccc1)c1ccccc1`, for which the growth was -66.2% (active).
Take `COc1ccc2c(N)ncc(C#Cc3cc(C(=O)Nc4ccc(CN5CCN(C)CC5)c(C(F)(F)F)c4)cnc3C)c2c1`: the growth is -78.3% (active).
With `CCCCCCCCCCCC(=O)OC(C)C(=O)Nc1ccccc1` (stereo not given), the growth is 99.7%.
